# The panel holds about 83,000 compounds, 20% with a hit somewhere; the sample as a whole holds those more often.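 Plates (96-well) were seeded with cells, treated with compound at one concentration, and incubated for 48 hours before percent growth was determined.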 A number with no mark means an inactive call. Active and inactive are the calls of the source. The calls were made as follows: active = growth percent below 10; inactive = the rest.
# What was measured:
# Experiment in all cases: NCI-60 one-dose screen, 48 h (100 = growth as untreated, 0 = no growth, -100 = all killed)
# Conditions in all cases: 10 µM unless noted
# SK-MEL-2 melanoma = test system: SK-MEL-2 melanoma
# EKVX NSCLC = test system: EKVX NSCLC
# SN12C renal = test system: SN12C renal
# UO-31 renal = test system: UO-31 renal
# TK-10 renal = test system: TK-10 renal
# ACHN renal = test system: ACHN renal
# CAKI-1 renal = test system: CAKI-1 renal
# A498 renal = test system: A498 renal
# CCRF-CEM leukemia = test system: CCRF-CEM leukemia
# MOLT-4 leukemia = test system: MOLT-4 leukemia
SMILES,growth (SK-MEL-2 melanoma),growth (EKVX NSCLC),growth (SN12C renal),growth (UO-31 renal),growth (TK-10 renal),growth (ACHN renal),growth (CAKI-1 renal),growth (A498 renal),growth (CCRF-CEM leukemia),growth (MOLT-4 leukemia)
C[C@@H]1N=C(c2ccc3ccccc3n2)Nc2nc3ccccn3c2C1=O,109%,77.7%,95.6%,70.1%,142%,85.7%,82.1%,108%,115%,100%
CCN1C(=O)N(CC)C2Nn3c(s/c(=C4\C(=O)N(C)c5ccccc54)c3=O)=NC21 (stereo not given),48.2%,71.2%,43.4%,48.6%,8.83% (active),46.9%,36%,-2.65% (active),35.8%,60.5%
COc1cc(C(=O)c2cc(C)c3[nH]c4ccc(Cl)cc4c3c2C)cc(OC)c1OC,57.6%,50.2%,17.5%,24.6%,87.5%,24.2%,21%,-9.44% (active),17.2%,20.7%
CC(=O)N1C(=S)NC(=O)C1Cn1c(-c2ccccc2)nc2ccccc21 (stereo not given),109%,96.3%,98.6%,80.8%,121%,100%,90.4%,70.7%,97.1%,96.5%
COc1c(CCC[P+](c2ccccc2)(c2ccccc2)c2ccccc2)cc2c(c1OC)OCO2,-24.2% (active),15.6%,2.66% (active),86.6%,2.13% (active),55.6%,31.9%,-9.74% (active),29.7%,33.3%
COCN1CCC2N(COC)CCC3N(COC)CCC1N23 (stereo not given),107%,108%,89.6%,107%,113%,108%,102%,113%,104%,111%
CN(C)CCNc1nc2ccccc2c2c1c1c(n2Cc2ccccc2)-c2ccccc2C1=O,-74.6% (active),-87.8% (active),-89.1% (active),-77.8% (active),-80% (active),-98.4% (active),-80.1% (active),-96.4% (active),-60.6% (active),-84.3% (active)
CCC1(C2CCCC2)NC(=O)NC1=O (stereo not given),102%,105%,99%,87.4%,113%,93.8%,100%,100%,87.8%,110%
Clc1ccc(-c2c3ccc(=[N+]4CCCCC4)cc-3oc3cc(N4CCCCC4)ccc23)cc1,-77.4% (active),-66.7% (active),-79.1% (active),-83.9% (active),-94.8% (active),-94.4% (active),-75.2% (active),-97.5% (active),0.54% (active),-32.1% (active)
Cc1ccc(NS(=O)(=O)c2ccc3c(c2)C(=O)CC(c2ccc(C(=O)C(C)C)cc2)N3)cc1C (stereo not given),64.2%,22.7%,76.4%,51.7%,77.9%,55.1%,55.9%,45.2%,50.3%,54.5%
O=C(NC(Cc1nnc2n(Cc3ccccc3)c(=O)c3c4c(sc3n12)CCCC4)c1ccc(Cl)cc1)c1ccccc1 (stereo not given),95.7%,94.6%,92.4%,-5.74% (active),99%,67.5%,94.3%,83.5%,80.5%,53.1%
c1ccc2cc3nc4cc5ccccc5cc4nc3cc2c1,104%,100%,88.6%,89%,108%,97.4%,113%,107%,-24.9% (active),109%
COc1ccc(NC(=O)CSc2nnc(-c3cc(-c4ccccc4)nc4ccccc34)n2-c2ccccc2)cc1,102%,78.1%,88.9%,67%,117%,94.6%,80%,74.3%,86.9%,80.2%
